# Screening results deposited in PubChem by several laboratories.
# CYP2C19 inh: blockers of cytochrome P450 2C19 activity – biochemical, luminescence, ADME assay, primary screen; CYP2C19 Supersomes, luciferin-H EGE luminescence, 30 min; P33261; inhibition, % at 5 µM; hit rate 21% among 96,000; AID 778, 2007;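 active means CYP2C19 inhibition above a set limit at 5 µM in the primary screen, cut at about 50% in these data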;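 further: plate controls were negative control wells for no effect and 2.5 mM tranylcypromine positive control for full effect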
# Target sequence (P33261 whole entry, looked up): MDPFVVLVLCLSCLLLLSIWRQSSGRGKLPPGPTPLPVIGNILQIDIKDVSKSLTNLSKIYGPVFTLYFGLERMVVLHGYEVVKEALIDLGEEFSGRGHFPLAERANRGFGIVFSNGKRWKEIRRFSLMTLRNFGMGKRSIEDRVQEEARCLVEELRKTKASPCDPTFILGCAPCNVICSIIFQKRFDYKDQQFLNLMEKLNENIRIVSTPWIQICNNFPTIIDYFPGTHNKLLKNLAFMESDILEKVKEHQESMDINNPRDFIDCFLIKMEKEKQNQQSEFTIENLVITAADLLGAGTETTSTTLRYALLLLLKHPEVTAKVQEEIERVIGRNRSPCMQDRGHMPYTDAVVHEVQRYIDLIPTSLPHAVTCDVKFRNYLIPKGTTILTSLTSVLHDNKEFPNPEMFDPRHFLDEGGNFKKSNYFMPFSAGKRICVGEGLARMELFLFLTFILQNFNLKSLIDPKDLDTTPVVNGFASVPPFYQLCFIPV
# CYP2C19 activ: human CYP2C19 activators, primary screen, biochemical, luminescence | recombinant CYP2C19, luciferin-H EGE luminescence; hits give high values; 0 = fully inhibited enzyme, 1 = untreated enzyme | activation factor at 5 µM | 96,000 tested, under 10 active | AID 1025, 2008;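 active means activation factor of at least 2 at 5 µM in the primary screen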;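 further: 0 = wells with 2.5 mM tranylcypromine and 1 = vehicle-only wells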
# CYP2C9 activ: human CYP2C9 activators, primary screen, biochemical, luminescence; recombinant CYP2C9, luciferin-H conversion; hits give high values; factor 1 = untreated enzyme, 0 = blocked; activation factor at 5 µM; hit rate 1.4% among 96,000;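 active means activation factor of 2 or more for CYP2C9 at a 5 µM dose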;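 further: 0 = sulfaphenazole-blocked wells and 1 = vehicle-only wells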
# PostGolgi ctrl: growth inhibition of yeast control strain, primary screen, counter-screen for post-Golgi transport modulator project; efflux-deficient yeast background strain, growth absorbance A615, 16 h; inhibition, % at 10 µM; hit rate 5% among 98,000
# PostGolgi yeast: phenotypic screen on post-Golgi transport, primary screen; AID 739, 2007; inhibition, % at 10 µM; hit rate 0.9% among 98,000; post-Golgi transport phenotypic cell assay;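 further: yeast cells grown in 1536-well plates; yeast grown about 18 h at 30C before absorbance read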
# CYP2C9 inhib: blockers of cytochrome P450 2C9 activity – biochemical, luminescence, ADME assay, primary screen. hit rate 20% among 96,000. inhibition, % at 5 µM. P11712. CYP2C9 Supersomes, luciferin-H conversion. AID 777, 2007;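 active means blocking of liver enzyme CYP2C9 beyond about 50% at 5 µM, limit read from the data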
# An asterisk follows results filed as active; . = not tested or not shown. The list is not random: actives were taken first. Their share in the collection is about 32%. Unless noted, no stated cut-off is given here; in the data, active means inhibition above about 30%; inactive means the rest.
SMILES,CYP2C19 inh,CYP2C19 activ,CYP2C9 activ,PostGolgi ctrl,PostGolgi yeast,CYP2C9 inhib
COc1cccc(OC)c1C(=O)N1CCN(S(=O)(=O)c2ccc(C)cc2)CC1,11,0.9,0.6,3,-2,35
O=C(NCCCn1ccnc1)Nc1ccc(Cl)cc1,97*,0,0,14,6,98*
Cc1cc(=O)[nH]c(Nc2ccc(C(=O)OC(C)C)cc2)n1,26,0.7,0.7,0,3,27
O=C(NCc1cccs1)c1cccc(S(=O)(=O)N2CCCCC2)c1,75*,0.3,0.3,10,10,67*
CCOC(=O)c1c(C)[nH]c(C(=O)CN2CCOCC2)c1C,18,0.8,0.9,9,1,13
Cc1ccccc1CN1CCN(CC(=O)NCc2ccc3c(c2)OCO3)C1=O,15,0.8,0.2,13,-4,76*
CCCC(CCC)C(=O)Nc1c[nH]c(=O)[nH]c1=O,-14,1.1,1.2,20,4,-21
Cc1c(C(=O)NCC2CCCO2)oc2ccc(S(=O)(=O)N3CC(C)CC(C)C3)cc12 (stereo not given),34,0.7,0.4,5,-2,59*
O=C(NCCC1=CCCCC1)N[C@@H](Cc1ccccc1)C(=O)O,7,0.9,1,6,-1,-1
CCn1c2c(c3cc(Cl)ccc31)CCCC2=O,5,0.9,1,12,-1,0
COC(=O)c1sc(N)c(C(=O)OC)c1CSc1nnnn1C,92*,0.1,0.5,2,-2,55*
Cc1cc(C(=O)OC(C)C(=O)Nc2nc(-c3ccccc3)cs2)c(C)o1 (stereo not given),89*,0.1,0,37*,0,96*
Cc1cccc(C)c1OCc1nnc(SCC(=O)NCc2ccccc2)o1,30,0.7,0.7,4,-3,31
C=CCn1c(SC(C)C(=O)NC2(C#N)CCCCC2)nnc1-c1ccc(OC)cc1 (stereo not given),38,0.6,0.7,3,-4,26
COc1cc(NS(=O)(=O)c2ccc3c(c2)oc(=O)n3C)cc(OC)c1OC,46,0.5,0.3,13,2,71*
CCN(Cc1nc2cc(OC)c(OC)cc2c(=O)[nH]1)C(=O)c1ccc(S(=O)(=O)N(C)C)cc1,30,0.7,0.5,8,-25,54*
O=C(OCC(=O)N1CCc2ccccc21)c1cccnc1Cl,9,0.9,1,4,5,2
CCCCCN(C(=O)CN(C)Cc1ccc(OC)cc1OC)c1c(N)n(CCCC)c(=O)[nH]c1=O,-4,1,1.1,3,2,-9
Cc1ccc(OCCSc2ncnc3nc[nH]c23)cc1,73*,0.3,0.5,4,2,54*
Cc1onc(-c2ccccc2)c1C(=O)Nc1nc(-c2cc(F)ccc2F)cs1,-11,1.1,1.1,0,-2,-14
Cc1ccc(C(=O)Nc2nnc(C3CCCCC3)s2)o1,4,1,1,10,-2,-4
C=CCn1c(SCc2ccc(C#N)cc2)nnc1-c1cccc(Cl)c1,97*,0,0.4,27,-5,64*
COc1ccc(OC)c(C(=O)COC(=O)c2ccccc2O)c1,20,0.8,0.9,10,-1,12
CCN(CC)c1ccc(C2CC(=O)NC3=C2C(=O)CC(C)(C)C3)cc1 (stereo not given),0,1,1.1,12,-3,-8
CC1C/C(=N/N2C(=O)CSC2=S)CC(C)(C)C1 (stereo not given),33,0.7,0.8,-6,6,25
SMILES,CYP2C19 inh,CYP2C19 activ,CYP2C9 activ,PostGolgi ctrl,PostGolgi yeast,CYP2C9 inhib
CCS(=O)(=O)N1CCN(Cc2nc3ccccc3c(=O)[nH]2)CC1,3,1,0.9,0,-2,6
CCOC(=O)c1c(-c2ccc(C)o2)csc1N,59*,0.4,0.7,-9,9,29
CCOC(=O)c1cccc(NC(=O)COc2ccc([N+](=O)[O-])cc2)c1,57*,0.4,0.2,-3,3,77*
Fc1ccccc1N1CCN(C(c2cccs2)c2nnnn2CCc2ccccc2)CC1 (stereo not given),70*,0.3,0.4,-4,9,57*
N#CCSc1nnc(COc2cccc3ccccc23)n1-c1ccccc1,91*,0.1,0,31*,-8,96*
COc1ccc(NS(=O)(=O)c2ccc3c(c2)oc(=O)n3C)c(OC)c1,96*,0,0.7,8,2,30
Cc1cc(C)n(CCCNCC(O)c2ccccc2)n1 (stereo not given),8,0.9,1,1,0,5
Cc1ccccc1OCC(=O)N/N=C1\CCOc2c(C)cccc21,32,0.7,0.9,-6,-8,10
O=C(O)c1ccc(NS(=O)(=O)c2cc(Cl)ccc2Cl)cc1O,-1,1,0.8,-1,-13,20
NC(=O)COC(=O)c1ccc(Oc2ccccc2)cc1,55*,0.4,0.6,-5,-8,44
Cn1c(N2CCC(C(N)=O)CC2)nc2c1c(=O)n(Cc1cccc(Br)c1)c(=O)n2C,15,0.9,0.9,5,-9,10
O=C1COc2ccc(C(=O)CSc3nnc(Cc4cccs4)n3-c3ccc(Cl)cc3)cc2N1,17,0.8,0.7,5,12,29
CCOC(=O)C(C(=O)Nc1nccs1)C1CCCCC1 (stereo not given),69*,0.3,0.2,3,2,77*
CCCN(CCC)c1nc(Cl)nc(NCc2ccco2)n1,6,0.9,1,38*,21,2
CC(C)OCCCNC(=O)c1ccc(NS(C)(=O)=O)cc1,-4,1,1.1,7,-4,-8
Cc1ccc(C(=O)Cn2nnc3ccccc32)cc1,35,0.7,0.8,4,-2,19
CCOC(=O)C1=C(O)C(Nc2nc3ccccc3s2)(C(F)(F)F)N=C1C (stereo not given),98*,0,0.6,-3,-7,42
COc1cccc(NC(=O)CSc2nc3ccccc3c(=O)n2CCCC(=O)N2CCCC2)c1,72*,0.3,0.1,10,-3,88*
Cc1ccc(Cl)cc1N1CCN(CC(=O)Nc2ccc3[nH]c(=O)[nH]c3c2)CC1,13,0.9,1.2,-2,8,-21
COc1cc(NC(=O)c2cccc(Cl)c2)c(OC)cc1NC(=O)CN1CCOCC1,-2,1,0.9,14,-2,14
CCOC(=O)C1CCCN(C(=O)c2c(-c3ccccc3Cl)noc2C)C1 (stereo not given),79*,0.2,0.3,-1,-1,69*
